This is one part of a sample in which hits are shown more often than they occur.
Pf Dd2 growth = inhibitors of Plasmodium falciparum Dd2 growth. P. falciparum Dd2 growth, SYBR Green, 72 h. Potency, µM (highest dose often 28.9 µM), for the others: at the top dose activity, negative = inhibition, hits mostly inhibitors. 120,000 compounds, 4.3% hits. AID 1347417; active = well fitted inhibition curve with a large enough effect;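 note: plate controls were DMSO vehicle for no effect and reference drug for full effect; nearly all actives have a fitted effect of over 65% in size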
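Readout: SYBR Green fluorescence, 485 nm excitation, 535 nm emission, after ~16 h lysis at 37C. Before that, Dd2-infected red cells (2.5% hematocrit) grew 72 h with compound, 29 uM top final concentration.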
* marks the source's active call; other numbers are inactive results; i = inactive; [ ] = dose if it differs, or a comment. Potency is the fitted concentration of half-maximal effect.

SMILES	Pf Dd2 growth
O=C(Cc1cccc(Cl)c1)N1CCC2(CC1)CC(O)CCO2 (stereo not drawn)	-11%
Cc1ccc(C(=O)N2CCC3(CC2)NC(=O)N(c2ccccc2)N3)cc1C	-3%
CC(C)c1ccc(C2N=C(N)Nc3nc4ccccc4n32)cc1 (stereo not drawn)	3.2µM*
COc1ccccc1N1CCN(S(=O)(=O)c2cc(-c3cc(C)no3)ccc2C)CC1	-4%
CCOc1ccccc1CNC(=O)c1cccn1-c1nnc(N2CCCCC2)s1	-13%
Cc1ccccc1C(=O)NC1CCCN(c2cc(-c3ccccc3)[nH]n2)C1 (stereo not drawn)	i
COC[C@@H]1CN(C(=O)COc2cccc(C)c2)C[C@H]1c1ccccn1	-1%
COc1cccc(N2C(=O)NC(=NC3CCCCC3)C23CCN(Cc2cccnc2)C3)c1 (stereo not drawn)	-24%
C[C@H]1[C@@H]2[C@@H](O)C([C@H](C)C(=O)NC3CC3)CC[C@@]2(C)CC[C@@H]1NC(=O)c1cnccn1 (stereo partly drawn)	i
COc1ccc(-c2nn(-c3ccccc3C)cc2CN2CCN(C)C(=O)[C@@H]2C)cc1F	i
O=C(C1CCC1)N1CCC2(CC1)CC(N(Cc1ccc(F)cc1)C1CC1)CCO2 (stereo not drawn)	i
COc1ccc(C(=O)Nc2ncc(-c3ccc(OC)nc3)c3c2OCC3)cc1	-15%[44.1 µM]
C[S+](=O)([O-])c1ccc(-c2nc(C(=O)NCCc3ccc(Cl)cc3)n3ccncc23)cc1	8.9µM*
CCN1c2cc(C(=O)Nc3ccc(Cl)c(F)c3)ccc2C(=O)N2CCCCC21 (stereo not drawn)	-24%
COc1cccc(CNC(=O)N2CCCC(Cn3cnc4cccnc43)C2)c1 (stereo not drawn)	13%
Cc1ccc(OCCn2cc(C(=O)c3cccs3)c3ccccc32)cc1	4µM*
CC1CCC(NC(=O)C2(c3ccc(NS(C)(=O)=O)cc3)CCCCC2)CC1 (stereo not drawn)	-19%
COc1ccc(-c2nnc3ccc(NC(C)C)nn23)nc1	i
Cc1ccc(Cl)cc1N1CCN(C(=O)c2cc3ccc4cccnc4c3[nH]2)CC1	-2%
CCCC(=O)NCC(c1ccc2c(c1)OCO2)N1CCN(c2ccc(F)cc2)CC1 (stereo not drawn)	-18%
CCN1CCN(c2nc3c(s2)CN(Cc2ccco2)CC3)CC1	-10%
Cc1cc(Cl)ccc1NS(=O)(=O)c1ccc2c(c1)CCN2S(C)(=O)=O	0%
COc1ccc(-c2cc3c(nc2OC)nc(CC2CC2)n3C)cc1	-10%[44.1 µM]
COc1ccc(C(=O)N2CCCC3(CC(c4ccccn4)=NO3)C2)cc1 (stereo not drawn)	9%
O=C1[C@@H]2C[C@@H](CN2C(=O)C2CC2)Oc2ccccc2N1Cc1ccccc1	i
SMILES	Pf Dd2 growth
CCC[C@H]1C[C@H]1C(=O)NCc1cc2c(nc1OC)CN(C1CCCC1)C2=O	-15%
CCOc1ccc(NC(=O)c2ccc(-c3ccccc3)s2)cc1	18%
O=C(Cn1c(SCc2cccc(F)c2)nc2ccncc21)Nc1ccc(Cl)cc1F	28%
CC(C)(O)CCc1cccc(C(=O)NC2CCN(S(C)(=O)=O)CC2)c1	5%
O=C(CN1C(=O)NC2(CCOCC2)C1=O)NC1CCc2ccccc21 (stereo not drawn)	60%
CC(C)N1C(=O)C2(CCCC2)C1C(=O)N1CCN(C2CCCCC2)CC1 (stereo not drawn)	10µM*
O=C(NC1CCCC1)c1ccc(-c2ccc(N3CCSCC3)nc2)cc1	i
Cc1cc(Cl)ccc1-n1nc(C)c([C@@H]2C=C[C@@H](NC(=O)c3ccc(N(C)C)cc3)C2)c1C	10µM*
O=C1CCCN1Cc1noc(-c2cccc(Cl)c2)n1	89%
Cc1oc(-c2ccc(Cl)cc2)nc1CN1CCC(C(=O)NCCCN2CCN(c3cccc(Cl)c3)CC2)CC1	-24%
Cc1ccc(N2CCN(c3nc4c(c(=O)[nH]3)CCNC4)CC2)cc1	7%
COc1ccc(CCNC(=O)c2ccc3c(Cl)c4c(nc3c2)CCCC4)cc1OC	11µM*
CCn1cnnc1-c1nn(C)c2c1CN(C(=O)CCC(=O)N1CC(=O)Nc3ccccc31)CC2	-22%
FC(F)(F)c1cccc(CN2CCOC[C@H](Oc3cnccn3)C2)c1	i
CCc1cccc(NC(=O)CN2C(=O)CN=C(c3ccccc3F)c3cc(Cl)ccc32)c1	16%
O=C(COc1ccccc1)N(Cc1cccnc1)c1nc2ccc(Cl)cc2s1	-21%
O=C1NC(=NC2CCCCC2)C2(CCN([S+](=O)([O-])c3ccccc3)CC2)N1c1cccnc1	-2%
O=C(Nc1ccc2ncnc(N3CCCCC3)c2c1)c1c(F)cccc1Cl	i
COc1ccc(-c2ccnc3ncnn23)c(F)c1	2%
CN(Cc1cc(C[C@@H]2C[C@H](NCc3ncc[nH]3)C2(C)C)no1)c1ccccc1	i
COc1ccc(CNC(=O)[C@H]2CCC[C@H]2NC(=O)c2ccc(OC)nc2)cc1	-11%
CCc1nc2ccc(C(=O)NCCc3ccc(OC)c(OC)c3)cc2nc1CC	8%
COc1ccccc1-c1[nH]nc2ncc(C(=O)N(C)c3ccccc3)nc12	-22%[44.1 µM]
Cc1cccn2c(=O)c(/C=C(\C#N)c3nc4ccccc4s3)c(Oc3ccc(F)cc3)nc12	3.2µM*
COCCN1C(=O)c2[nH]nc(-c3c(C)cc(C)cc3O)c2C1c1cccc(O)c1 (stereo not drawn)	-8%
SMILES	Pf Dd2 growth
COc1ccc(CC(=O)N2CCC(n3cnnc3C3CC3)CC2)cc1Cl	-21%
CC(C)NC(=O)N1C2CCC1CN(Cc1cccnc1)C2	2%[44.1 µM]
CN1C(=O)c2cccn2CC1CNC(=O)c1cc(CN2CCOCC2)on1 (stereo not drawn)	4%
CC(C)S(=O)(=O)N1CC[C@H]2C(=O)NCCCCCCN(Cc3ccncc3)[C@@H]2C1	i
CCOC(=O)c1cccc(NC(=O)c2cc3sccc3n2Cc2ccc(Cl)cc2)c1	11µM*
O=C(Nc1ccc2oc(-c3cccc4c(Br)cccc34)nc2c1)c1cccc(Cl)c1	i
COc1ccccc1-c1[nH]nc2ncc(C(=O)N3CCC(c4ccccc4)CC3)nc12	14µM*
O=C(c1ccncn1)N1C[C@@H](COCC2CC2)[C@H](c2ccncc2)C1	1%
CCn1cc(S(=O)(=O)c2cc(C)cc(C)c2)c(=O)c2cc(F)c(N3CCC(C)CC3)cc21	i
CCCCS(=O)(=O)N1CCN(C2CCN(CCOC)C2=O)CC1 (stereo not drawn)	-11%
Cc1oc(-c2ccccc2F)nc1Cn1c(SCc2ccccc2F)nc2ccncc21	58%
CN1CCN(c2nc3c(c(=O)[nH]2)CCN(Cc2ccc(Cl)cc2F)CC3)CC1	10%[5.79 µM]
CS(=O)(=O)c1ccc(CC(=O)N2CCCC(c3cccc(C(=O)O)c3)C2)cc1 (stereo not drawn)	-17%
NC(=O)CN1CCC(C(=O)NCCCc2csc(N)n2)CC1	-13%
O=C(Nc1cc(Cl)ccc1O)c1cc2nc(-c3ccc4c(c3)OCO4)cc(C(F)(F)F)n2n1	1.6µM*
CCc1ccccc1Nc1nn2c(=O)c3ccc(C(=O)NC(C)c4ccccc4)cc3nc2s1 (stereo not drawn)	1µM*
c1ccc(-c2cnc3n2C[C@H](CNCc2nccs2)OC3)cc1	i
CC(=O)NCCCC(=O)N1Cc2ccccc2OC2(CCN(C(=O)N(C)C)CC2)C1	-4%
Cc1ncsc1CN1CCCCCCNC(=O)CC1	9%
COCCNC(=O)N1CCCC(CNC(=O)C2(c3ccc(Cl)cc3)CC2)C1 (stereo not drawn)	-24%
COCC(=O)N1CCCC(c2noc(COC)n2)C1 (stereo not drawn)	i

Screening results as filed in PubChem.
